Bioassay records (PubChem BioAssay)
This is a sample that favours compounds with a hit; in the whole collection about 21% have one here.
NS1 function inh – qHTS Assay for Inhibitors of Influenza NS1 Protein Function | Potency, µM (top dose mostly 46.1 µM), for the others: at the highest dose activity, positive = more growth | 270,000 compounds, 0.4% hits | AID 2326, 2010; calls by dose curve; further: potency means the concentration at half of the fitted maximal effect; actives are rising curves; nearly all actives have a fitted effect of over 50% in size
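Read-out: OD600 growth recovery of NS1-expressing budding yeast. Cells grown overnight at 30C in -URA glucose medium, washed, resuspended and diluted 1:100 in 2% galactose assay medium, pH 6.0. Same strain lacking NS1 served as positive control.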
CHX counter – Cycloheximide Counterscreen for Small Molecule Inhibitors of Shiga Toxin. 300,000 compounds, 12% hits. cell reporter, cycloheximide protein synthesis inhibition counterscreen. max response, %; in the data active means max response mostly above about 13%, no sharp cut-off; inactive means mostly below about 14%; further: read at 38.3 µM for the half of the compounds with a filed dose; 0% is about no effect
SARS PLpro yeast – qHTS of Yeast-based Assay for SARS-CoV PLP. Potency, µM (series often up to 32.9 µM), without a hit: at the top dose activity, positive = growth rescue, usual class: activators. S. cerevisiae expressing SARS-CoV PLpro, growth rescue. 330,000 compounds, 0.19% hits; calls by dose curve; further: potency means the concentration at half of the fitted maximal effect; 0% is about no effect; nearly all actives have a fitted effect of over 55% in size
Shiga toxin inh – A qHTS for Small Molecule Inhibitors of Shiga Toxin. inhibition, % at 38.7 µM. AID 2315, 2010. 290,000 compounds, 9.2% hits. Vero cells, Shiga toxin protein synthesis inhibition reporter; in the data active means inhibition mostly above about 28%, no sharp cut-off; inactive means mostly below about 43%; further: 0% is about no effect
Pf growth 48h – Primary qHTS for delayed death inhibitors of the malarial parasite plastid, 48 hour incubation; AID 504832, 2011; 310,000 compounds, 5.9% hits; P. falciparum luciferase growth in erythrocytes, 48 h; Potency, µM (doses to about 28.7 µM), for inactives: at the top dose activity change, negative = inhibition, hits mostly inhibitors; further: potency means the concentration at half of the fitted maximal effect; on the % scale 0 is the no-effect control and ±100 the full control effect
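Firefly luciferase activity from engineered P. falciparum reports growth; inhibitors lower the luminescent signal. Cultures contained 2% hematocrit erythrocytes at 0.1% final parasitemia.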
Pf growth 96h – Primary qHTS for delayed death inhibitors of the malarial parasite plastid, 96 hour incubation. P. falciparum luciferase reporter growth, 96 h. Potency, µM (top dose mostly 28.7 µM), inactives show at the highest dose activity change, negative = inhibition, most hits filed as inhibitors. 320,000 compounds, 6.9% hits. AID 504834, 2011; further: potency means the concentration at half of the fitted maximal effect; on the % scale 0 is the no-effect control and ±100 the full control effect
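Delayed-death screen, second-generation endpoint: infected erythrocytes, 2% hematocrit, 0.05% parasitemia final; 96 hours at 37 C, 5% CO2; luciferase detection reagent; luminescence decrease equals reduced growth.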
Active calls of the source: *; [ ] = another dose, or the depositor's remark. Unless noted, the call rests on the fitted dose curve; in most records, active means well fitted inhibition curve with a large enough effect; inconclusive means small, poorly fitted or top-dose-only effect, or another doubt; inactive means no such curve, though single readings can be large or run the other way.

Screening COc1ccc(C2=CC(c3ccc(OC)c(OC)c3)c3c(c4ccccc4oc3=O)O2)cc1OC (configuration not stated) returned NS1 function inh 4%, CHX counter 1, SARS PLpro yeast -2%, Shiga toxin inh 41, Pf growth 48h 2.6µM* and Pf growth 96h 8.3µM*.
For COc1ccc(C(=O)NCCS(=O)(=O)N2CCOCC2)cc1 the results were SARS PLpro yeast inconclusive, Pf growth 48h 15% and Pf growth 96h 36%.
`CN(C)CCCNCC(=O)Nc1ccc(Cl)cc1C(=O)c1ccccc1` gave NS1 function inh -3%, CHX counter 14, SARS PLpro yeast 0%, Shiga toxin inh -13, Pf growth 48h 3.7µM* and Pf growth 96h -30%.
For c1ccc(OCc2nc3ccccc3s2)cc1 the results were NS1 function inh -11%, CHX counter 61*, SARS PLpro yeast 0%, Shiga toxin inh 68*, Pf growth 48h 338% and Pf growth 96h -23%.
`COc1ccc(CCNC(=O)C(C(=O)c2ccc(F)cc2)n2ccccc2=O)cc1OC` (configuration not stated) gave NS1 function inh inconclusive, CHX counter 11, SARS PLpro yeast -1%, Shiga toxin inh 7, Pf growth 48h 0% and Pf growth 96h inconclusive.
CCN(CC(=O)NC1CCS(=O)(=O)C1)S(=O)(=O)c1ccc(C)c(C)c1 (configuration not stated) was read as NS1 function inh inconclusive, CHX counter 3, SARS PLpro yeast -1%, Shiga toxin inh 5, Pf growth 48h 0% and Pf growth 96h 3%.
O=C(NNC(=O)c1ccccn1)c1ccc(OC(F)F)cc1 was read as SARS PLpro yeast 3%.
For COc1ccc(CN2CCNC(=O)C2CC(=O)NCc2cn3ccc(C)cc3n2)c(OC)c1 (configuration not stated) the results were NS1 function inh 4%, CHX counter -2, SARS PLpro yeast 0%, Shiga toxin inh 3, Pf growth 48h -9% and Pf growth 96h 5%.
Screening Nc1ncncc1-c1ccc([N+](=O)[O-])cc1 returned NS1 function inh -23%, CHX counter 10, SARS PLpro yeast 1%, Shiga toxin inh -9, Pf growth 48h 14% and Pf growth 96h 46%.
Screening COC(=O)[C@]1(Cc2ccccc2)N[C@H](CN(C)C(=O)Nc2ccc(Cl)cc2)[C@@H]2C(=O)N(C)C(=O)[C@@H]21 returned SARS PLpro yeast -1%.
For CCC1C(c2ccccc2)NC(c2ccccc2)CC1(O)c1ccc(F)cc1 (configuration not stated) the results were NS1 function inh 0%, CHX counter -1, SARS PLpro yeast 0%, Shiga toxin inh 0, Pf growth 48h 10µM* and Pf growth 96h inconclusive.
Screening COc1ccc(C(=O)NCc2nnc(SCC(=O)Nc3ccccc3OC)n2C)cc1 returned NS1 function inh 1%, CHX counter 1, SARS PLpro yeast 0%, Shiga toxin inh -3, Pf growth 48h 8% and Pf growth 96h inconclusive.
CC1Cc2ccccc2N1C(=O)c1cc2sccc2n1Cc1ccc(F)cc1 (configuration not stated) was read as NS1 function inh 22%, CHX counter 6, SARS PLpro yeast -25%, Shiga toxin inh 26, Pf growth 48h 12µM* and Pf growth 96h inconclusive.
`COc1ccc(NS(=O)(=O)c2cccc(-c3nnc(-c4ccccc4)o3)c2)cc1` gave NS1 function inh -21%, CHX counter 15*, SARS PLpro yeast -12%, Shiga toxin inh 57*, Pf growth 48h inconclusive and Pf growth 96h inconclusive.
`Oc1cc(-c2cccnc2)cc2cccnc12` gave SARS PLpro yeast 5%, Pf growth 48h 7.4µM* and Pf growth 96h 4.1µM*.
For COc1cccc(NC(=O)c2ccccc2C(F)(F)F)c1 the results were NS1 function inh -1%, CHX counter 7, SARS PLpro yeast -1%, Shiga toxin inh 13, Pf growth 48h 16% and Pf growth 96h 13%.
For COc1ccc(CCNCC(O)c2ccccc2)cc1 (configuration not stated) the results were CHX counter -2, SARS PLpro yeast -1%, Shiga toxin inh -1, Pf growth 48h 9.3µM* and Pf growth 96h inconclusive.
For CCOC(=O)CCCn1ncn2c(cc3occc32)c1=O the results were NS1 function inh 5%, CHX counter 55*, SARS PLpro yeast 16%, Shiga toxin inh 63 and Pf growth 96h inconclusive.
Screening CS(=O)(=O)c1ccc2nc(NC(=O)c3ccc(NS(=O)(=O)c4ccc(F)c(F)c4)cc3)sc2c1 returned NS1 function inh 3%, CHX counter 15, SARS PLpro yeast 2%, Shiga toxin inh 28, Pf growth 48h 77% and Pf growth 96h inconclusive.
`Clc1ccc(Sc2cnc3ccccc3n2)cc1` gave NS1 function inh 6%, CHX counter 38*, Shiga toxin inh 85*, Pf growth 48h 38% and Pf growth 96h 26%.
Cc1cc(C(=O)N/N=C/c2cccn2C)n[nH]1 was read as NS1 function inh -1%, CHX counter 33*, SARS PLpro yeast -12%, Shiga toxin inh active, Pf growth 48h 106% and Pf growth 96h 93%.
For O=C(Nc1nccs1)c1ccc(-c2ccc([N+](=O)[O-])cc2)o1 the results were NS1 function inh 5%, CHX counter 26*, SARS PLpro yeast -1%, Shiga toxin inh 120*, Pf growth 48h -13% and Pf growth 96h -14%.
For CN1CCN(c2ccccc2NC(=O)c2c(F)cccc2F)CC1 the results were CHX counter 0, SARS PLpro yeast 5%, Shiga toxin inh 11, Pf growth 48h inconclusive and Pf growth 96h 3.7µM*.
Screening O=C(COc1ccc(Cl)cc1)NCCSCc1ccccc1Cl returned NS1 function inh -56%, CHX counter -2, SARS PLpro yeast -46%, Shiga toxin inh -9, Pf growth 48h -6% and Pf growth 96h 7%.
`CCN(CC)S(=O)(=O)c1ccc(Cl)c(C(=O)Oc2cccnc2)c1` gave NS1 function inh -2%, CHX counter -3, SARS PLpro yeast 10%, Shiga toxin inh 57, Pf growth 48h 74% and Pf growth 96h 7%.
Screening COc1cccc(/C=C2\SC(=S)N(N3CCOCC3)C2=O)c1OC returned NS1 function inh -6%, CHX counter 23*, SARS PLpro yeast -15%, Shiga toxin inh 15, Pf growth 48h 18% and Pf growth 96h 31%.
`O=C(CNC(=O)c1ccccc1C(F)(F)F)N/N=C/c1cccs1` gave NS1 function inh inconclusive, CHX counter 9, SARS PLpro yeast 12%, Shiga toxin inh -5, Pf growth 48h 22% and Pf growth 96h 27%.
